Experimental data taken from PubChem BioAssay (NCATS).
Inconclusive results are not listed. The source made the active and inactive calls. Calls come from the whole dose curve; as a rule, active = well fitted curve in the direction sought with a large enough effect; inconclusive = small, poorly fitted or top-dose-only effect, or another doubt; inactive = no such curve, though single readings can be large; an effect the other way counts as inactive or inconclusive. *1 amine or outer side, *2 acyl side, *3 side chain or, on linkers, in order; H or OH if unused. Where a SMILES comes first, the peptide text is derived from it. Bridges are numbered along the chain shown (N, C = ends). [ ]: non-standard residue; d: D form. X6 = O=C(CCC[*:2])[*:1]; 2Abz = Nc1ccccc1C(=O)O

Columns and labels:
[1] = system: NIH3T3; test: qHTS assay to identify novel small-molecules to repurpose for Merkel cell carcinoma treatment (AID 1296009); conditions: MCC and control cell lines, CellTiter-Glo viability, 72 h; at 44.8 µM (top of the series) unless noted; note: nearly all actives have a fitted effect of over 60% in size
Outline: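 CellTiter-Glo luminescence after 72 hr compound exposure at 37 degree celsius gave cell viability. Libraries NPC and MIPE were run as 8- and 11-point dose responses; RLUs normalized to DMSO (negative) and no-cell (cytotoxicity) controls.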

[2] = system: C33A; test: Primary qHTS to identify gynecologic anti-cancer compounds using libraries of approved drugs and bioactive compounds (AID 1345084); conditions: Gynecologic cancer cell panel viability, ATPlite luminescence, 48 h; series mostly up to 57.5 µM; note: nearly all actives have a fitted effect of over 55% in size
Outline: (§1)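 Luminescence from the ATPlite ATP-monitoring reagent indicates viable cell number; lower signal means cytotoxicity. Cells received compound 16 h after seeding and were exposed for 48 h across five concentrations.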

[3] = system: CAOV3; test: as above; conditions: Gynecologic cancer cell panel viability, ATPlite luminescence, 48 h; series mostly up to 57.5 µM
Outline: as §1

[4] = system: CASKI; test: as above; conditions: Gynecologic cancer cell panel viability, ATPlite luminescence, 48 h; series mostly up to 57.5 µM
Outline: as §1

[5] = system: Es-2; test: as above; conditions: Gynecologic cancer cell panel viability, ATPlite luminescence, 48 h; series mostly up to 57.5 µM
Outline: as §1

[6] = system: HeLa; test: as above; conditions: Gynecologic cancer cell panel viability, ATPlite luminescence, 48 h; series mostly up to 57.5 µM
Outline: as §1

[7] = system: Hek293T; test: as above; conditions: Gynecologic cancer cell panel viability, ATPlite luminescence, 48 h, control line for the selectivity index; series mostly up to 57.5 µM
Outline: as §1

[8] = system: JEG-3; test: as above; conditions: Gynecologic cancer cell panel viability, ATPlite luminescence, 48 h; series mostly up to 57.5 µM
Outline: as §1

Measured: Potency

CC1(O)CCC2C(C(=O)O)=COC(OC3OC(CO)C(O)C(O)C3OC(=O)/C=C/c3ccc(O)cc3)C21 (centres undefined)
inactive: [1] inactive [at 17.4 µM] | [2] | [3] | [4] | [5] | [6] | [7] | [8]

CCC(C)(O)C(O)C(=O)OCc1ccc(O[C@@H]2O[C@H](CO)[C@@H](O)[C@H](O)[C@H]2O)c(OC)c1 (some centres undefined)
inactive: [1] inactive [at 17.4 µM] | [2] | [3] | [4] | [5] | [6] | [7] | [8]

C=C1CCC2(OC1)OC1CC3C4CC=C5CC(O)CC(O[C@@H]6OC[C@@H](O)[C@H](O)[C@H]6O)C5(C)C4CCC3(C)C1(O)C2C (some centres undefined)
inactive: [1] inactive [at 17.4 µM] | [2] | [3] | [4] | [5] | [6] | [7] | [8]

C/C=C/C1=CC2=C(CO1)C(=O)[C@](C)(O)[C@H](OC(=O)c1c(O)cc(OC)c(O)c1C)C2
inactive: [1] inactive [at 17.4 µM] | [2] | [3] | [4] | [5] | [6] | [7] | [8]

C=C1CCC2C(C)(C(=O)O)CC(O)CC2(C)C1CC/C(C)=C/C(=O)O (centres undefined)
inactive: all assays above

CC(=O)OC1C(O)C(C)=C(CCC(C)CC(=O)O)C2(C)CCCC(C)(C)C12 (centres undefined)
inactive: all assays above

C=C(C)C1CC2(CO)C(=CC1=O)CCC(O)C2C (centres undefined)
inactive: all assays above

CCOC(=O)[C@H](CCc1ccccc1)N[C@@H](C)C(=O)N1C2CCCCC2C[C@H]1C(=O)O (some centres undefined)
inactive: all assays above

CC1=CC(=O)CC(C)(CO[C@@H]2O[C@H](CO)[C@@H](O)[C@H](O)[C@H]2O)C1(O)/C=C/C(C)=C/C(=O)O (some centres undefined)
inactive: [1] inactive [at 17.4 µM] | [2] | [3] | [4] | [5] | [6] | [7] | [8]

CC(=O)OC1C(O)CC(O[C@@H]2O[C@H](CO)[C@@H](O)[C@H](O)[C@H]2O)C2CCC3C(=O)OC(c4ccoc4)CC3(C)C21 (some centres undefined)
inactive: [1] inactive [at 17.4 µM] | [2] | [3] | [4] | [5] | [6] | [7] | [8]

NC(=O)c1ccc(OCC2NC(=O)C3CCCN3C2=O)cc1 (centres undefined)
inactive: all assays above

COc1cccc(-c2ccc([C@@H](Oc3cc(-c4ccc(C[C@H](N)C(=O)O)cc4)nc(N)n3)C(F)(F)F)cc2)c1
inactive: all assays above

C=CC(C)(C)C12CC3C(=O)NC(Cc4cnc[nH]4)C(=O)N3C1Nc1ccccc12 (centres undefined)
inactive: all assays above

O=C1NCc2nc3ccccc3c(=O)n2C1Cc1c[nH]c2ccccc12 (centres undefined)
inactive: all assays above

CCOC(=O)Nc1nc2ccccc2[nH]1
inactive: all assays above

CC/C=C\C[C@H]1C(=O)C=C[C@@H]1CCCCCCCC(=O)O
inactive: all assays above

CC[C@H](C)[C@@H]1NC(=O)[C@H](Cc2ccc(OC)cc2)NC(=O)CCCSC[C@@H](C(=O)N2CCC[C@H]2C(=O)N[C@@H](CC(C)C)C(=O)NCC(N)=O)NC(=O)[C@H](CC(N)=O)NC(=O)[C@H](CCC(N)=O)NC1=O (Y(Me)IQNCPLG-NH2; linker N-5 via X6)
inactive: all assays above

COc1ccc(C(=O)O[C@H]2CC(C)=CC[C@@]3(C)[C@@H](OC(C)=O)C[C@@](O)(C(C)C)[C@H]23)cc1
inactive: [1] inactive [at 17.4 µM] | [2] | [3] | [4] | [5] | [6] | [7] | [8]

CCC(C)C1NC(=O)C2CCCN2C(=O)C(C(C)C)NC(=O)c2ccccc2NC(=O)C(Cc2ccc(O)cc2)NC(=O)C(C)NC(=O)C(C(C)O)NC1=O (centres undefined) (cyclo([2Abz]VPITAY); configuration not given here)
inactive: [1] inactive [at 17.4 µM] | [2] | [3] | [4] | [5] | [6] | [7] | [8]

C=C1CCC[C@]2(C)C[C@]3(O)OC(=O)C(C)=C3C[C@@H]12
inactive: all assays above

C[C@]12CC[C@@H]3c4ccc(O[C@@H]5O[C@H](C(=O)O)[C@@H](O)[C@H](O)[C@H]5O)cc4CC[C@H]3[C@@H]1CCC2=O
inactive: all assays above

C[C@@H]1C[C@H](O[C@@H]2O[C@H](CO[C@@H]3OC[C@](O)(CO)[C@H]3O)[C@@H](O)[C@H](O)[C@H]2O)CC(C)(C)[C@H]1/C=C/[C@@H](C)O
inactive: [1] inactive [at 17.4 µM] | [2] | [3] | [4] | [5] | [6] | [7] | [8]

COC(=O)C1C(c2ccc(O)cc2)C(C(=O)OC)C1c1ccc(O)cc1 (centres undefined)
inactive: all assays above

CCCC(N[C@@H](C)C(=O)N1[C@H](C(=O)O)C[C@@H]2CCCC[C@@H]21)C(=O)OCC (some centres undefined)
inactive: all assays above

CCOC(=O)c1ccc(N(C)c2csc(-c3ccccc3)n2)cc1
inactive: all assays above

CC1(C)CCC(C)(C)c2cc([C@@H](O)C(=O)Nc3ccc(C(=O)O)cc3F)ccc21
inactive: all assays above

CC1CCC2C(C)(C)C(O)CCC2(C)C12Cc1c(O)cc3c(c1O2)C(N)=NC3 (centres undefined)
inactive: all assays above

O=C(NCc1ccc(OC(F)(F)F)cc1)C1c2ccccc2C(=O)N1C1CCOCC1 (centres undefined)
inactive: all assays above
